Reference: PubChem BioAssay (Tox21)
Records with an inconclusive call do not appear. Calls of active or inactive are those of the source. Unless noted, calls come from the whole dose curve.

What was measured:
[1] = Nuclear factor erythroid 2-related factor 2/antioxidant responsive element (Nrf2/ARE) small molecule agonists: qHTS cell viability counter screen in human keratinocytes (AID 1919968; active = well fitted curve in the direction sought with a large enough effect in the repeat runs; an effect the other way counts as inactive or inconclusive; note: nearly all actives have a fitted effect of over 55% in size)
Method in brief: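 Measured as CellTiter-Fluor fluorescence, this readout tracks cytotoxicity in the same wells as the ARE-luciferase screen. HaCaT reporter cells (1,500/well) received compounds after a 5 h pre-incubation and were exposed for 23 h.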

[2] = target: Gonadotropin-releasing hormone receptor (Homo sapiens) (UniProt P30968); experiment: Human gonadotropin-releasing hormone receptor (GnRHR) small molecule agonists, calcium flux assay in GnRHR-HEK293 cells (AID 1920063); note: nearly all actives have a fitted effect of over 35% in size
Sequence of Gonadotropin-releasing hormone receptor (Homo sapiens) (P30968 whole entry, looked up): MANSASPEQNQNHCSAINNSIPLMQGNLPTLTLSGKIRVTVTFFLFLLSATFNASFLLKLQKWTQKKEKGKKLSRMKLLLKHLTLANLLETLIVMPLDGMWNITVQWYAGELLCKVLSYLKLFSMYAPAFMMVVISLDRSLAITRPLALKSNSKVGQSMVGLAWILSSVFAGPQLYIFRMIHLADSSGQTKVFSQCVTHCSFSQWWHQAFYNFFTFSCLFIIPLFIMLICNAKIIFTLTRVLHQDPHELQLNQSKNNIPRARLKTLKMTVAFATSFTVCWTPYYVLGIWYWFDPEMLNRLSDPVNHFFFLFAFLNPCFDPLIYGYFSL
Method in brief: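 Fluorescence kinetics (480 nm excitation, 540 nm emission; 3 min, 1 s steps) report calcium mobilisation in human GnRHR-HEK293 cells in agonist mode. Dye incubation: 1 h, 37 C.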

[3] = target: KiSS-1 receptor (Homo sapiens) (UniProt Q969F8); experiment: Human kisspeptin (KISS1R) small molecule agonists, calcium flux assay in KISS1R-HEK293 cells (AID 1920064; active = well fitted curve in the direction sought with a large enough effect in the repeat runs; an effect the other way counts as inactive or inconclusive)
Sequence of KiSS-1 receptor (Homo sapiens) (Q969F8 whole entry, looked up): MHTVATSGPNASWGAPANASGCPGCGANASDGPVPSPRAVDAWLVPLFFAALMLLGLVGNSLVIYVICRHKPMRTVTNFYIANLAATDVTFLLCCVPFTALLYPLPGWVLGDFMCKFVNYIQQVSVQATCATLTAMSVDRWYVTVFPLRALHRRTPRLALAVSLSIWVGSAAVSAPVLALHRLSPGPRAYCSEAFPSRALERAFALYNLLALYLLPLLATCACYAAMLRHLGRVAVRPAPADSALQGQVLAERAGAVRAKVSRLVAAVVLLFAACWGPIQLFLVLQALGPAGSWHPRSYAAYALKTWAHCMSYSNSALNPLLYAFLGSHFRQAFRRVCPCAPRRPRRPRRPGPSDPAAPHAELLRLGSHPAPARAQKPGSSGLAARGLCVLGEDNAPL
Method in brief: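 Measures KISS1R agonism through calcium-sensitive dye fluorescence in stably transfected HEK293 cells, read for 3 min after pin-tool compound delivery; 15-point titrations in triplicate.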

[4] = G protein-coupled receptor (GPCR) small molecule agonists, calcium flux assay: HEK293 wild type cell line counter screen (AID 1920065)
Method in brief: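 Readout: fluorescence at 480 nm excitation/540 nm emission, sampled at 1 s intervals for 3 min. Cells had been cultured 18 h, then dye-loaded 1 h at 37 C before compound or ATP addition.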

[5] = p53 small molecule agonists, cell-based qHTS assay with human liver microsomes: qHTS cell viability counter screen (AID 1963579); note: nearly all actives have a fitted effect of over 45% in size
Method in brief: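 Cytotoxicity counter screen: p53RE-bla, 4,000 cells/well; 5 h settle, 37 C/5% CO2; cpd + HLM 0.5 mg/mL + NADPH 0.5 mg/mL (final); 16 h, 37 C; CellTiter-Glo, 30 min RT, luminescence.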

[6] = p53 small molecule agonists, cell-based qHTS assay with rat liver microsomes: qHTS cell viability counter screen (AID 1963580); note: nearly all actives have a fitted effect of over 45% in size
Method in brief: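 p53RE-bla HCT-116 cells (4,000/well) rested 5 h at 37 C, then given Tox21 compounds in DMSO with rat liver microsomes (0.5 mg/mL final) plus NADPH (0.5 mg/mL final) for 16 h at 37 C. Viability read by CellTiter-Glo luminescence after 30 min at room temperature.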

[7] = target: 5-hydroxytryptamine receptor 2A (Homo sapiens) (UniProt P28223); experiment: 5-hydroxytryptamine receptor 2A (HTR2A) small molecule agonists, cell-based qHTS assay (AID 1963587); note: nearly all actives have a fitted effect of over 30% in size
Sequence of 5-hydroxytryptamine receptor 2A (Homo sapiens) (P28223 whole entry, looked up): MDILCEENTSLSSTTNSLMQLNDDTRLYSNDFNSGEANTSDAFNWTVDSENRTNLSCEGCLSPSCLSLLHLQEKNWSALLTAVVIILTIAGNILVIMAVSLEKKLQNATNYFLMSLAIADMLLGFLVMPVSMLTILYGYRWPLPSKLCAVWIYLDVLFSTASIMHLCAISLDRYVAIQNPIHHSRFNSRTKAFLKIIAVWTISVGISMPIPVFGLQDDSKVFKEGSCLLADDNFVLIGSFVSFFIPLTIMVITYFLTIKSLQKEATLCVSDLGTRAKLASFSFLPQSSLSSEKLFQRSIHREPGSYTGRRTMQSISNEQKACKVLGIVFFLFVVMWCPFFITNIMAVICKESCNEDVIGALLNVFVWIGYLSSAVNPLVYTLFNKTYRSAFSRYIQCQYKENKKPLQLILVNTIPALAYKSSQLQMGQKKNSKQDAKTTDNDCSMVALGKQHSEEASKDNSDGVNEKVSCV
Method in brief: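 HTR2A-CHO cells, plated 18 h at 37 C/5% CO2, dye-loaded 1 h at 37 C; compounds in DMSO added by pin tool (agonist mode). Intracellular calcium flux read as kinetic fluorescence on FDSS over 2 min at 1 s intervals.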

[8] = target: Muscarinic acetylcholine receptor M1 (Homo sapiens) (UniProt P11229); experiment: Cholinergic receptor muscarinic 1 (CHRM1) small molecule agonists, cell-based qHTS assay (AID 1963589); note: nearly all actives have a fitted effect of over 35% in size
Sequence of Muscarinic acetylcholine receptor M1 (Homo sapiens) (P11229 whole entry, looked up): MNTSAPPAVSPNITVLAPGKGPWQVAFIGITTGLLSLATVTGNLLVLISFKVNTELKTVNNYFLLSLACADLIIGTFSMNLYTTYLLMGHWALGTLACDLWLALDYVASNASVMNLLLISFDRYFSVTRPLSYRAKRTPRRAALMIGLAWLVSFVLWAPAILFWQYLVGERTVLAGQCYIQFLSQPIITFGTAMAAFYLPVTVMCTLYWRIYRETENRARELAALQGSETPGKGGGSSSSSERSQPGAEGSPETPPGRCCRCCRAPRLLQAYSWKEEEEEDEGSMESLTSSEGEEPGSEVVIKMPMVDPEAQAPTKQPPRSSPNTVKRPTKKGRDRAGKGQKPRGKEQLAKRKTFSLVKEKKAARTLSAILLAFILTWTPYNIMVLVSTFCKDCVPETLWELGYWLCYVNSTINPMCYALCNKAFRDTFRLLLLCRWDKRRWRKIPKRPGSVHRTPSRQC
Method in brief: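 Each compound was tested at 15 concentrations across three independent runs on dye-loaded CHO cells stably expressing human CHRM1, reading intracellular calcium fluorescence kinetically at 1 sec intervals.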

[9] = cAMP Responsive Elements (CRE) small molecule agonists, cell-based qHTS assay (AID 1963590)
Method in brief: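 Cell line: CRE-bla HEK 293T; medium DMEM/10% dialyzed FBS/0.1 mM NEAA/1 mM pyruvate/25 mM HEPES; 3 h compound exposure; beta-lactamase FRET readout after 2 h substrate loading at RT.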

[10] = cAMP Responsive Elements (CRE) small molecule antagonists, cell-based qHTS assay (AID 1963591; active = well fitted inhibition curve with a large enough effect in the signal ratio in the repeat runs, not every such curve was filed as active; the % refers to the signal ratio)
Method in brief: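 Inhibition of NKH477-driven (0.25 uM final) CRE-beta-lactamase signal in HEK293T cells, 3 h compound exposure at 37 °C, detected by FRET substrate fluorescence.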

[11] = target: Beta-2 adrenergic receptor (Homo sapiens) (UniProt P07550); experiment: Adrenergic beta2 receptor (ADRB2) small molecule antagonists, cell-based qHTS assay (AID 1963592); note: series mostly up to about 92 µM; nearly all actives have a fitted effect of over 50% in size
Sequence of Beta-2 adrenergic receptor (Homo sapiens) (P07550 whole entry, looked up): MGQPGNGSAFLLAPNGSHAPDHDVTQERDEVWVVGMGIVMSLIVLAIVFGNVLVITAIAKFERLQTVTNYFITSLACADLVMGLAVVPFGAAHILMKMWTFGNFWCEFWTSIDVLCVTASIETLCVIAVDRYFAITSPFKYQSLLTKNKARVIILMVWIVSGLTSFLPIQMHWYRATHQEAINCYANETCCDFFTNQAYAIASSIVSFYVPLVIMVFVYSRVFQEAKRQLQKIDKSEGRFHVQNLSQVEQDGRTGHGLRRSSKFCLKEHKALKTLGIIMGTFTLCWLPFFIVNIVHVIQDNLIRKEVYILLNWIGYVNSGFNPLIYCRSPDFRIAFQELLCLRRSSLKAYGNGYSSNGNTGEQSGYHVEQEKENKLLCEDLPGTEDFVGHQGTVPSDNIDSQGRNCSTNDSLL
Method in brief: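 Cells (CHO, stable ADRB2 overexpression) incubated 18-20hr at 37C; compounds added from DMSO; agonist mix (1nM isoproterenol, 100uM IBMX, 25uM Ro-20-1724) added; 0.5hr RT; d2-cAMP and anti-cAMP-cryptate added; 1hr RT; 665/615 nm read.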

[12] = target: D(2) dopamine receptor (Homo sapiens) (UniProt P14416); experiment: Dopamine D2 receptor (DRD2) small molecule agonists, cell-based qHTS assay (AID 1963594); note: nearly all actives have a fitted effect of over 35% in size
Sequence of D(2) dopamine receptor (Homo sapiens) (P14416 whole entry, looked up): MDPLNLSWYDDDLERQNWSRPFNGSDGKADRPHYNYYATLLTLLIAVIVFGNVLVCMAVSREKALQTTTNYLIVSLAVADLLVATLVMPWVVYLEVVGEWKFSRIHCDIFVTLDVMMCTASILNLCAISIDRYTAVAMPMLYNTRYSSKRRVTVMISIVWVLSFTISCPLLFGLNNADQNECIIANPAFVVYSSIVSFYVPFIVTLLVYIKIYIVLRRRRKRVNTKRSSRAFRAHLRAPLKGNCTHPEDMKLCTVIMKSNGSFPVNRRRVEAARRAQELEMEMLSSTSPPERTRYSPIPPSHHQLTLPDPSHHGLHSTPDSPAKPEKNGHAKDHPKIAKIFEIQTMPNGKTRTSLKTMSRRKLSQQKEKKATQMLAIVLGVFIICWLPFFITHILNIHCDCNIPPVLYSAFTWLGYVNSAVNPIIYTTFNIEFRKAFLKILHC
Method in brief: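 HEK293 cells stably expressing DRD2 were cultured 24 h at 37 C, then given Ro20-1724 (0.1 mM final) and compounds for 10 min at room temperature. NKH477 (200nM) was then added for 30 min. cAMP was read by HTRF.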

[13] = target: D(2) dopamine receptor (Homo sapiens) (UniProt P14416); experiment: Dopamine D2 receptor (DRD2) small molecule antagonists, cell-based qHTS assay (AID 1963595; active = well fitted inhibition curve with a large enough effect in the signal ratio in the repeat runs, with a control signal flat; the % refers to the signal ratio)
Method in brief: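 DRD2-HEK293; 0.1 mM Ro20-1724; cpd 10 min RT; NKH477 200 nM + quinpirole 12 nM, 30 min RT; HTRF cAMP (cAMP-d2/anti-cAMP cryptate), 665/620 nm ratio after 1 h.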

[14] = p53 small molecule agonists, cell-based qHTS assay: qHTS cell viability counter screen (AID 1963581); note: nearly all actives have a fitted effect of over 45% in size
Method in brief: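 In the same plates used for the p53 bla reporter, HCT-116 cells given compounds for 16 h at 37 C received CellTiter-Glo; luminescence was recorded 30 min later at room temperature.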

[15] = target: 5-hydroxytryptamine receptor 2A (Homo sapiens) (UniProt P28223); experiment: 5-hydroxytryptamine receptor 2A (HTR2A) small molecule antagonists, cell-based qHTS assay (AID 1963586); note: nearly all actives have a fitted effect of over 45% in size
Method in brief: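 Antagonist-mode intracellular calcium assay: DOI (4 nM) added after 5 min compound pre-incubation at room temperature to dye-loaded HTR2A-CHO cells. Fluorescence followed for 3 min, sampled every second.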

[16] = target: Muscarinic acetylcholine receptor M1 (Homo sapiens) (UniProt P11229); experiment: Cholinergic receptor muscarinic 1 (CHRM1) small molecule antagonists, cell-based qHTS assay (AID 1963588); note: nearly all actives have a fitted effect of over 40% in size
Method in brief: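 CHRM1-CHO calcium-flux assay, antagonist mode. Cells were seeded 18 h, dye-loaded 1 h at 37 C and given compound for 5 min at RT, then acetylcholine was added at 50nM. FDSS fluorescence was read 3 min; 15 concentrations, three runs.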

[17] = target: Beta-2 adrenergic receptor (Homo sapiens) (UniProt P07550); experiment: Adrenergic beta2 receptor (ADRB2) small molecule agonists, cell-based qHTS assay (AID 1963593);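 note: CHO cells stably overexpressing human ADRB2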
Method in brief: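 CHO cells stably over-expressing ADRB2 were plated overnight at 37C, then dosed with compounds plus a stimulation mix containing 100uM IBMX and 25uM Ro-20-1724 for 0.5hr at room temperature. cAMP was measured by HTRF competition, 1hr.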

[18] = p53 small molecule agonists, cell-based qHTS assay with human liver microsomes (AID 1963577)
Method in brief: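 Fluorescence of the beta-lactamase reporter in p53RE-bla cells, detected with LiveBLAzer substrate (2 h, room temperature, dark), served as the read-out after 16 h compound exposure at 37 C with human liver microsomes and NADPH, each 0.5 mg/mL final.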

[19] = p53 small molecule agonists, cell-based qHTS assay with rat liver microsomes (AID 1963578)
Method in brief: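 Cells carrying a p53 response element–beta-lactamase reporter were plated and rested 5 h, then dosed with compound in DMSO plus rat liver microsomes and NADPH, each at 0.5 mg/mL final. After 16 h at 37 C, LiveBLAzer substrate was added for 2 h.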

[20] = p53 small molecule agonists, cell-based qHTS assay (AID 1963582; active = well fitted activation curve with a large enough effect in the signal ratio in the repeat runs, not every such curve was filed as active; the % refers to the signal ratio)
Method in brief: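 Compounds are pin-transferred in DMSO onto p53RE-bla cells and incubated 16 h at 37 C. The B/G FRET beta-lactamase substrate is then applied for 2 h at RT and fluorescence recorded.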

Measured: Potency

O=P(O)(O)O
inactive: [1] | [2] | [3] | [4] | [5] | [6] | [7] | [8] | [9] | [10] | [11] | [12] | [13]

COC(=O)/C=C/c1ccccc1
inactive: [1] | [2] | [3] | [4] | [5] | [14] | [15] | [7] | [16] | [8] | [9] | [10] | [11] | [17] | [12] | [13]

C=C(C)[C@H]1CC=C(C)CC1
inactive: [1] | [4] | [18] | [19] | [5] | [6] | [14] | [20] | [15] | [7] | [16] | [8] | [9] | [10] | [11] | [17] | [13]

C[C@]12CC[C@@H]3c4ccc(O)cc4CC[C@H]3[C@@H]1CCC2=O
inactive: [1] | [2] | [3] | [4] | [5] | [6] | [10] | [11] | [12] | [13]

COCCOCCOCCOCCOC
inactive: [1] | [3] | [4] | [18] | [19] | [5] | [6] | [20] | [15] | [7] | [16] | [8] | [9] | [10] | [11] | [17] | [12] | [13]

Cc1ccccc1OCC1CO1 (stereo unspecified)
inactive: [1] | [2] | [3] | [18] | [19] | [5] | [6] | [20] | [15] | [7] | [16] | [10] | [11] | [17] | [12] | [13]

Oc1cccc2ccccc12
inactive: [1] | [2] | [3] | [18] | [5] | [6] | [14] | [20] | [15] | [7] | [16] | [8] | [9] | [10] | [11] | [12] | [13]

CC(C)(C)NC(=O)[C@@H]1CN(Cc2cccnc2)CCN1C[C@@H](O)C[C@@H](Cc1ccccc1)C(=O)N[C@H]1c2ccccc2C[C@H]1O
inactive: [1] | [2] | [3] | [4] | [14] | [20] | [9] | [11] | [17] | [12] | [13]

OCCOCCOCCOCCOCCO
inactive: [1] | [2] | [3] | [18] | [19] | [5] | [6] | [14] | [20] | [15] | [7] | [16] | [8] | [9] | [10] | [11] | [17] | [12] | [13]

O=S(=O)(O)c1ccccc1
inactive: [1] | [3] | [4] | [5] | [6] | [14] | [15] | [7] | [16] | [8] | [9] | [10] | [11] | [17] | [12] | [13]

c1ccc2c(c1)ccc1ncccc12
inactive: [1] | [2] | [3] | [4] | [5] | [6] | [14] | [15] | [7] | [16] | [8] | [11] | [12] | [13]

O=S(=O)(O)CCCN1CCOCC1
inactive: [1] | [2] | [4] | [19] | [5] | [6] | [14] | [20] | [15] | [7] | [8] | [9] | [10] | [11] | [17] | [12] | [13]

Fc1ccccc1-c1ccccc1
inactive: [2] | [3] | [4] | [18] | [19] | [5] | [6] | [14] | [20] | [15] | [7] | [16] | [8] | [9] | [10] | [11] | [12] | [13]

CCCCCCCN
inactive: [2] | [3] | [4] | [18] | [19] | [5] | [14] | [20] | [15] | [7] | [16] | [8] | [9] | [10] | [11] | [12] | [13]

O=C(O)c1ccccc1S
inactive: [2] | [3] | [4] | [18] | [19] | [5] | [6] | [20] | [15] | [7] | [16] | [8] | [9] | [10] | [11] | [12] | [13]
